Screening results as filed in PubChem.
Luc counter – Counterscreen for Luciferase (Kinase-Glo TM) Inhibition; Kinase-Glo luciferase, ATP luminescence, 8 min; Potency, µM (highest dose often 38.3 µM), without a hit: at the top dose activity change, negative = inhibition, usual class: inhibitors; 200,000 tested, 0.28% active; also: % is scaled to controls: 0 for no effect and ±100 for the full control effect; nearly all actives have a fitted effect of over 60% in size
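Inhibition of Kinase-Glo luciferase light generation was assessed at 10 uM ATP in pH 7.2 imidazole buffer, with luminescence measured after eight minutes at ambient temperature.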
ALDH1A1 block – qHTS Assay for Inhibitors of Aldehyde Dehydrogenase 1 (ALDH1A1). Aldehyde dehydrogenase 1A1 (Homo sapiens), P00352. Purified ALDH1A1, NADH fluorescence, propionaldehyde substrate. Potency, µM (highest dose often 75.3 µM), for inactives: at the highest dose activity, negative = inhibition, usual class: inhibitors. 220,000 tested, 7.3% active; active = well fitted inhibition curve with a large enough effect, not every such curve was filed as active; inconclusive = small, poorly fitted or top-dose-only effect, or another doubt; inactive = no such curve, though single readings can be large or run the other way;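 also: plate controls were no enzyme wells and a reference inhibitor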
HTT aggregate – qHTS Multiplex Assay to Identify Dual Action Probes in a Cell Model of Huntington: Aggregate Formation (GFP); AID 1688, 2009; Potency, µM (top dose mostly 46.1 µM), inactives show at the top dose activity change, negative = inhibition, usual class: inhibitors; PC12 HttQ103-GFP aggregates, Acumen cytometry, 40 h; 220,000 tested, 1.1% active; also: % is scaled to controls: 0 for no effect and ±100 for the full control effect; nearly all actives have a fitted effect of over 60% in size
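Huntingtin Q103 exon 1–GFP aggregates in induced PC12 cells (100 nM tebufenozide) were quantified by cytometry from lysates, with compounds dosed in titration.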
HTT cytoprotect – qHTS Multiplex Assay to Identify Dual Action Probes in a Cell Model of Huntington: Cytoprotection (ATP); PC12 HTT-Q103 induced, cytoprotection, ATP luminescence, 40 h; AID 1471, 2008; 230,000 tested, 0.14% active; Potency, µM (top dose mostly 56.4 µM), for inactives: cytoprotection (ATP increase), actives largely listed as activators; also: % of control where 0% means no effect; nearly all actives have a fitted effect of over 45% in size
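Compounds were screened for protection of PC12 cells against cell death after tebufenozide induction (100 nM final) of mutant Huntingtin exon 1 (Q103) fused to GFP.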
HPGD inh – qHTS Assay for Inhibitors of HPGD (15-Hydroxyprostaglandin Dehydrogenase); purified HPGD, NADH fluorescence kinetic, PGE2 substrate; Potency, µM, for the others: at the top dose activity change, negative = inhibition, hits mostly inhibitors; 150,000 tested, 4.3% active; AID 894, 2007; active = well fitted inhibition curve with a large enough effect, not every such curve was filed as active; inconclusive = small, poorly fitted or top-dose-only effect, or another doubt; inactive = no such curve, though single readings can be large or run the other way; also: % is scaled to controls: 0 for no effect and ±100 for the full control effect
Target sequence (P15428 whole entry, looked up): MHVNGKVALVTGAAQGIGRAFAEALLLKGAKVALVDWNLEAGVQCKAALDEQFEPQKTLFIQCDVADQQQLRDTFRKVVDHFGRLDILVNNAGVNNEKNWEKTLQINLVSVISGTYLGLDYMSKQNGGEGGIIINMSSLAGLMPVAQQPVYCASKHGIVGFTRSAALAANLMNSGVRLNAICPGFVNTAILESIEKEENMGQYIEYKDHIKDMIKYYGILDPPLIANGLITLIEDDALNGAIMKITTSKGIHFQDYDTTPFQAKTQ
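20 nM HPGD preincubated 15 min at room temperature with compound in 50 mM Tris-HCl pH 8, 0.01% Tween 20. Started with 1 mM NAD+ and 30 uM prostaglandin E2; NADH fluorescence (360/450 nm) read 5 times over 30-s intervals, last minus first.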
Lamin A splicing – qHTS Assay for Modulators of Lamin A Splicing; HeLa LMNA splicing GFP/RFP minigene ratio, 48 h; Potency, µM (titrated, usually from 46.1 µM), without a hit: at the top dose ratio change, negative = inhibition, hits mostly inhibitors; 200,000 tested, 0.01% active; active = well fitted inhibition curve with a large enough effect in the signal ratio, with a control signal flat, not every such curve was filed as active; inconclusive = small, poorly fitted or top-dose-only effect, or effect the other way, or a change in a side signal; the % refers to the signal ratio; also: % is scaled to controls: 0 for no effect and ±100 for the full control effect
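Read-out is the ratio of GFP to DsRed2 object intensity, acquired by 488 nm laser-scanning cytometry on HeLa lamin A-EGFP minigene reporter cells. Compound incubation 48 hrs at 37 °C in Opti-MEM with 2% FBS; DMSO 0.5% final.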
An asterisk follows results filed as active; [ ] = remark or other dose. This is a sample that favours compounds with a hit; in the whole collection about 9% have one here. Unless noted, calls follow the shape of the dose curve; as a rule, active = well fitted curve in the direction sought with a large enough effect; inconclusive = small, poorly fitted or top-dose-only effect, or another doubt; inactive = no such curve, though single readings can be large; an effect the other way counts as inactive or inconclusive. Potency is read from the fitted curve at half-maximal effect.

`NNC(=O)COc1cccc(C(F)(F)F)c1` gave Luc counter 5%, ALDH1A1 block -20%, HTT aggregate 8%, HTT cytoprotect -34% and Lamin A splicing -6%[46 µM].
`CCC1(CC)NC(=O)N(CC(=O)OCn2nnc3ccccc3c2=O)C1=O` gave Luc counter 4%, ALDH1A1 block 13µM*, HTT aggregate 2%, HTT cytoprotect -17%[10 µM], HPGD inh -22% and Lamin A splicing 4%.
Screening C/C(=N/NC(=O)c1cc(O)c(O)c(O)c1)c1ccc([N+](=O)[O-])cc1 returned Luc counter 1%, ALDH1A1 block 25µM* and HTT aggregate 34%.
Screening O=[N+]([O-])c1cccc(-c2ccc(/C=N/n3c(-c4ccccc4)n[nH]c3=S)o2)c1 returned Luc counter 1%, ALDH1A1 block 0%, HTT aggregate inconclusive, HTT cytoprotect -9%[10 µM], HPGD inh inconclusive and Lamin A splicing -4%.
Screening O=C1c2ccccc2C(Nc2ccc(Cl)cn2)N1Cc1ccccc1 (configuration not stated) returned Luc counter 1%, ALDH1A1 block 13µM*, HTT aggregate inconclusive, HTT cytoprotect -65%, HPGD inh -21% and Lamin A splicing 6%.
For O=C1c2ccccc2C(=O)N1CCCCN1CCN(CCCCN2C(=O)c3ccccc3C2=O)CC1 the results were HTT cytoprotect -6%[10 µM].
`O=C(NCc1ccc(N2CCCC2=O)cc1)c1ccc(F)cc1` gave Luc counter -1%, ALDH1A1 block 7%, HTT aggregate 12%, HTT cytoprotect -34% and Lamin A splicing inconclusive.
CCN(C(=O)c1ccc2c(Cl)c3c(nc2c1)CCC3)c1cccc(C)c1 was read as Luc counter 0%, ALDH1A1 block inconclusive, HTT aggregate -6%, HPGD inh 13µM* and Lamin A splicing inconclusive.
Cc1cc(NC(=O)c2ccc(NC(=O)C3CC3)cc2)no1 was read as Luc counter -5%, ALDH1A1 block 4%, HTT aggregate 1% and HTT cytoprotect -14%[10 µM].
COc1ccc(S(=O)(=O)Nc2ccc(N3CCOCC3)cc2)cc1[N+](=O)[O-] was read as Luc counter -3%, ALDH1A1 block 13µM*, HTT aggregate -22% and HTT cytoprotect -13%.
Screening CC(=O)CSc1nnc(-c2ccncc2)n1C returned Luc counter 19%, ALDH1A1 block -7%, HTT aggregate 2%, HTT cytoprotect 2%, HPGD inh -6% and Lamin A splicing 9%.
For COCCn1c(SCC(=O)c2ccccc2)nc2ccccc2c1=O the results were Luc counter -9%, ALDH1A1 block 18µM*, HTT aggregate 19%[9.22 µM], HTT cytoprotect 13%[10 µM] and Lamin A splicing 7%[46 µM].
`CS(=O)(=O)N(CC(=O)N1CCCC1)c1ccc(OCc2ccccc2)cc1` gave Luc counter 0%, ALDH1A1 block -7%, HTT aggregate -11%, HTT cytoprotect 34%, HPGD inh -11% and Lamin A splicing inconclusive.
